# Test results as given in PubChem BioAssay (EPA / NIEHS).
# The source made the active and inactive calls. How the source made its calls: active means hit-call score of the fitted dose curve at least 0.9, where 1 is the maximum; inactive means score below 0.9.
# Legend:
# [1] = target: Paired box protein Pax-6 (Homo sapiens) (UniProt P26367); assay: ATG_Pax6_CIS: Attagene CIS-FACTORIAL HepG2 Assay for human Paired Box 6 (PAX6) (AID 2282956); details: HepG2 CIS-FACTORIAL PAX6 reporter transcription, RNA readout; actives raise or lower the signal
# Procedure, shortened: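 Values derive from bidirectional curve fitting of reporter mRNA signal relative to DMSO. HepG2 cells bearing transfected cis-regulated MRTUs were exposed for 24 h; transcripts were read by RT-PCR and capillary electrophoresis.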
# [2] = ATG_PXRE_CIS: Attagene CIS-FACTORIAL HepG2 Assay for human Pregnane X Receptor Element (PXRE) (AID 2282957); details: HepG2 Attagene CIS-FACTORIAL PXRE reporter, mRNA; actives raise or lower the signal
# Procedure, shortened: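 Using HepG2 transfected with multiple reporter transcription units, endogenous factor-driven transcription was scored as reporter mRNA after 24 h exposure.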
# [3] = ATG_RORE_CIS: Attagene CIS-FACTORIAL HepG2 Assay for human RAR-related Orphan Receptor Element (RORE) (AID 2282959); details: HepG2 Attagene cis-factorial RORE reporter, mRNA; actives raise or lower the signal
# Procedure, shortened: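 Cells were HepG2 carrying transfected cis-regulated reporter constructs, dosed for 24 hours. Total RNA was reverse-transcribed and reporter cDNA amplified, fluorescently labeled and sized by capillary electrophoresis. Activity was fitted bidirectionally relative to DMSO.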
# [4] = ATG_Sox_CIS: Attagene CIS-FACTORIAL HepG2 Assay for human SRY-box transcription factor (SOX) (AID 2282960); details: HepG2 Attagene cis-factorial SOX reporter, mRNA; actives raise or lower the signal
# Procedure, shortened: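 Transient MRTU transfection of HepG2; 24 h compound incubation; TriZol RNA, oligo(dT) RT, PCR, 6-FAM primer extension, HpaI cut, CE. Bidirectional fit, DMSO = baseline.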
# [5] = target: Transcription factor Sp1 (Homo sapiens) (UniProt P08047); assay: ATG_Sp1_CIS: Attagene CIS-FACTORIAL HepG2 Assay for human Specificity Protein 1 (Sp1) (AID 2282961); details: HepG2 Sp1 cis-reporter transcription, actives raise or lower the signal
# Procedure, shortened: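 Endogenous Sp1 activity was gauged in human liver HepG2 cells bearing transfected reporter units under a cis-regulating promoter. After 24 h dosing, reporter mRNA was quantified by RT-PCR with capillary electrophoresis, and activity fitted bidirectionally versus DMSO.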
# [6] = ATG_SREBP_CIS: Attagene CIS-FACTORIAL HepG2 Assay for human Sterol Regulatory Element Binding (SREBP) (AID 2282962); details: HepG2 Attagene cis-factorial SREBP reporter, mRNA; actives raise or lower the signal
# Procedure, shortened: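 Values derive from bidirectional curve fitting with DMSO as baseline. The underlying measurement is reporter mRNA from cis-element-regulated units in transiently transfected HepG2, quantified by RT-PCR and capillary electrophoresis after 24 h exposure.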
# [7] = target: Signal transducer and activator of transcription 3 (Homo sapiens) (UniProt P40763); assay: ATG_STAT3_CIS: Attagene CIS-FACTORIAL HepG2 Assay for human Signal Transducer and Activator of Transcription 3 (STAT3) (AID 2282963); details: HepG2, Attagene cis-factorial STAT3 reporter transcription; actives raise or lower the signal
# Procedure, shortened: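 Fluorescence intensity of 6-FAM-labelled reporter fragments, separated by capillary electrophoresis after RT-PCR, gave the signal. Cells were HepG2 transfected with cis-element reporter units and treated 24 h; fitting was bidirectional relative to DMSO.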
# [8] = ATG_TA_CIS: Attagene CIS-FACTORIAL HepG2 Assay for human TA Basal Promoter (AID 2282964); details: HepG2 Attagene CIS-factorial TA basal promoter reporter; actives raise or lower the signal
# Procedure, shortened: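 Steps: transfect HepG2 with MRTUs; dose 24 h; isolate RNA, DNase-treat, reverse-transcribe; PCR and FAM-label reporter cDNA; digest with HpaI 2h at 37 C; run capillary electrophoresis. Activity fitted both directions against DMSO.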
# [9] = ATG_TCF_b_cat_CIS: Attagene CIS-FACTORIAL HepG2 Assay for human T-Cell-Factor with beta-catenin (TCF/b-cat) (AID 2282965); details: HepG2 TCF/beta-catenin cis-reporter transcription, actives raise or lower the signal
# Procedure, shortened: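 Cells of the HepG2 line carry transiently transfected reporter units whose promoters respond to endogenous factors. Twenty-four hours post-dosing, reporter mRNA induction is measured by fluorescent RT-PCR and capillary electrophoresis, with DMSO as baseline.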
# [10] = ATG_PPRE_CIS: Attagene CIS-FACTORIAL HepG2 Assay for human Peroxisome Proliferator-activated Response Element (PPRE) (AID 2282958); details: HepG2 PPRE cis-element reporter, Attagene transcription factor profiling; actives raise or lower the signal
# Procedure, shortened: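 Cells are first transfected transiently with the multiplexed reporter library, then dosed for 24 h. Total RNA is reverse-transcribed, amplified, fluorescently end-labeled and HpaI-cut before capillary electrophoresis; activity is fitted bidirectionally against DMSO controls.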
# Sequence of Paired box protein Pax-6 (Homo sapiens) (P26367 whole entry, looked up): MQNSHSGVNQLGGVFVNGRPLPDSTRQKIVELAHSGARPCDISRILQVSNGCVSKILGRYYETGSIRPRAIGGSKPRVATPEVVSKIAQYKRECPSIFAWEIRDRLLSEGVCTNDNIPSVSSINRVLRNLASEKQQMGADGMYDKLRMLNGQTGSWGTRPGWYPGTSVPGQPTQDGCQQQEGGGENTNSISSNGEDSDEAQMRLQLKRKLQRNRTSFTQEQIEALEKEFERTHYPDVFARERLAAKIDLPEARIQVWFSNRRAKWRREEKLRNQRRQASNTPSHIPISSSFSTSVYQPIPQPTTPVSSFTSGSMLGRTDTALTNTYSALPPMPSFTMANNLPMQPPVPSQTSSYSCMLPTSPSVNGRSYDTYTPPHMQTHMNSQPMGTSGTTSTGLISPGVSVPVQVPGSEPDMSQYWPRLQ
# Sequence of Signal transducer and activator of transcription 3 (Homo sapiens) (P40763 whole entry, looked up, the tested form may be a part): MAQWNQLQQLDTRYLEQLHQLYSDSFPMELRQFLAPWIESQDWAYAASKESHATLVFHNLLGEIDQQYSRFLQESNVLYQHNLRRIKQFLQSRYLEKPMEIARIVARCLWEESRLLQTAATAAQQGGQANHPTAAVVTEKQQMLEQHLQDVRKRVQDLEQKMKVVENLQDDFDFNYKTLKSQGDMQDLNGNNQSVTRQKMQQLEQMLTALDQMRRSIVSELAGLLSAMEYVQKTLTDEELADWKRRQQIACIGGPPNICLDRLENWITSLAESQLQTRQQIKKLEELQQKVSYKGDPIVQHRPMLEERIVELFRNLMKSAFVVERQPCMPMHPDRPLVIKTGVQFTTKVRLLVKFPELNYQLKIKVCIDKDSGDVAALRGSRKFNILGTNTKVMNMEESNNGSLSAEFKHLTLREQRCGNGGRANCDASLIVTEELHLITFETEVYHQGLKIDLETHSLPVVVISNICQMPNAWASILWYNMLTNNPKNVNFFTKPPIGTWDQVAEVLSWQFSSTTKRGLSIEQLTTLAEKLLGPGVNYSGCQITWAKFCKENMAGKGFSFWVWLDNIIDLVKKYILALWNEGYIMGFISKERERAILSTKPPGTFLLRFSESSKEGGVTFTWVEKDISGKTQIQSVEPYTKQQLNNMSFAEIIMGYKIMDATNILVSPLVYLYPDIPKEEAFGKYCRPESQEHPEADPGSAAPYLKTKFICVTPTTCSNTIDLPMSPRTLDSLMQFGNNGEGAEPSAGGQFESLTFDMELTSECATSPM
# Sequence of Transcription factor Sp1 (Homo sapiens) (P08047 whole entry, looked up): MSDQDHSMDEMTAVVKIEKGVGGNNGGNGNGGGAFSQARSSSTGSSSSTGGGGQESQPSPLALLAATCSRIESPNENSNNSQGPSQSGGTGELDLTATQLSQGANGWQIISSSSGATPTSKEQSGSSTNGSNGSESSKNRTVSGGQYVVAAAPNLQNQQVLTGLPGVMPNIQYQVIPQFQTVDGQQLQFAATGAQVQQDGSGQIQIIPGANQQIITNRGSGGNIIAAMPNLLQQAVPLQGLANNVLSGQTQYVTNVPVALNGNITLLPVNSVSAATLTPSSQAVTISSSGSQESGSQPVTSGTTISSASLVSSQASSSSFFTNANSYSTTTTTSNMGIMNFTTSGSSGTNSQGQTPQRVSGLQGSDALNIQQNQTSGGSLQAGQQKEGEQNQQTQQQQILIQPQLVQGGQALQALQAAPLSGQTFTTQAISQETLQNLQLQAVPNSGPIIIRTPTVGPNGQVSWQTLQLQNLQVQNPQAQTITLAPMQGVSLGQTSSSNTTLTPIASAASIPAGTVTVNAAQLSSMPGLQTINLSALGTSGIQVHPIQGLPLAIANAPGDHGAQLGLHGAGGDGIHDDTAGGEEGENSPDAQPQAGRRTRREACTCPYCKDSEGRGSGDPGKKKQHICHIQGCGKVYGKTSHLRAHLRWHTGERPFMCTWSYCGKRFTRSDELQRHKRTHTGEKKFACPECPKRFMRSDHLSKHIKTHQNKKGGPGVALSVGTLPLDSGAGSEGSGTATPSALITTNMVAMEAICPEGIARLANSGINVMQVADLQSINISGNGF
smiles,measurement,setting,value
C=CCOc1c(Br)cc(Br)cc1Br,outcome,[1],inactive
same,AC50,[2],12.7 µM (active)
same,outcome,[3],inactive
same,outcome,[4],inactive
same,outcome,[5],inactive
same,outcome,[6],inactive
same,outcome,[7],inactive
same,outcome,[8],inactive
same,outcome,[9],inactive
CC(=O)[C@@]1(O)CC[C@H]2[C@@H]3C[C@H](C)C4=CC(=O)C=C[C@]4(C)[C@@]3(F)[C@@H](O)C[C@@]21C,outcome,[1],inactive
same,outcome,[2],inactive
same,outcome,[10],inactive
same,outcome,[4],inactive
same,outcome,[5],inactive
same,outcome,[6],inactive
same,outcome,[8],inactive
same,outcome,[9],inactive
Cn1c(=O)[nH]c2ncn(C)c2c1=O,outcome,[1],inactive
same,outcome,[2],inactive
same,outcome,[10],inactive
same,outcome,[4],inactive
same,outcome,[5],inactive
same,outcome,[6],inactive
same,outcome,[8],inactive
same,outcome,[9],inactive
N#CCc1ccc(Cl)cc1Cl,outcome,[1],inactive
same,AC50,[2],61.8 µM (active)
same,outcome,[10],inactive
same,outcome,[3],inactive
same,outcome,[5],inactive
same,outcome,[6],inactive
same,outcome,[7],inactive
same,outcome,[8],inactive
same,outcome,[9],inactive
OCCCS,outcome,[1],inactive
same,outcome,[2],inactive
same,outcome,[10],inactive
same,outcome,[3],inactive
same,outcome,[5],inactive
same,outcome,[6],inactive
same,outcome,[7],inactive
same,outcome,[8],inactive
same,outcome,[9],inactive
COc1ccc(NC(C)=O)cc1N,outcome,[1],inactive
same,outcome,[2],inactive
same,outcome,[10],inactive
same,outcome,[4],inactive
same,outcome,[5],inactive
same,outcome,[6],inactive
same,outcome,[7],inactive
same,outcome,[8],inactive
same,outcome,[9],inactive
CC(C)=CCC[C@H](C)CCO,outcome,[1],inactive
same,outcome,[2],inactive
same,outcome,[10],inactive
same,outcome,[3],inactive
same,outcome,[5],inactive
same,outcome,[6],inactive
same,outcome,[7],inactive
same,outcome,[8],inactive
same,outcome,[9],inactive
CCCCCCCCc1ccc(Nc2ccc(CCCCCCCC)cc2)cc1,outcome,[1],inactive
same,AC50,[2],6.3 µM (active)
same,outcome,[10],inactive
same,outcome,[4],inactive
same,outcome,[6],inactive
same,outcome,[7],inactive
same,outcome,[8],inactive
same,outcome,[9],inactive
O=C(Cl)c1cc(C(=O)Cl)cc(C(=O)Cl)c1,outcome,[1],inactive
same,AC50,[2],47.6 µM (active)
same,AC50,[10],100 µM (active)
same,outcome,[4],inactive
same,outcome,[5],inactive
same,outcome,[6],inactive
same,outcome,[7],inactive
same,outcome,[8],inactive
same,outcome,[9],inactive
CCOC(=O)c1ccc(N(C)C)cc1,outcome,[1],inactive
same,AC50,[2],28.1 µM (active)
same,outcome,[10],inactive
same,outcome,[3],inactive
same,outcome,[5],inactive
same,outcome,[6],inactive
same,outcome,[8],inactive
same,outcome,[9],inactive
CCN(CC#N)c1cccc(C)c1,outcome,[1],inactive
same,AC50,[2],45.3 µM (active)
same,outcome,[10],inactive
same,outcome,[3],inactive
same,outcome,[5],inactive
same,outcome,[6],inactive
same,outcome,[7],inactive
same,outcome,[8],inactive
same,outcome,[9],inactive
O=C1CCCCCCCCCCC(=O)OCCO1,outcome,[1],inactive
same,outcome,[2],inactive
same,outcome,[3],inactive
same,outcome,[4],inactive
same,outcome,[5],inactive
same,outcome,[6],inactive
same,outcome,[7],inactive
same,outcome,[8],inactive
same,outcome,[9],inactive
CC(C)C(=O)C(C)C,AC50,[1],42.4 µM (active)
same,outcome,[2],inactive
same,outcome,[10],inactive
same,outcome,[5],inactive
same,outcome,[6],inactive
same,outcome,[8],inactive
same,AC50,[9],61.5 µM (active)
CC(C)CCCCCOC(=O)CCS,outcome,[1],inactive
same,AC50,[2],6.6 µM (active)
same,outcome,[10],inactive
same,outcome,[4],inactive
same,outcome,[5],inactive
same,outcome,[6],inactive
same,outcome,[8],inactive
same,outcome,[9],inactive
C=C[C@](C)(O)CC[C@@H]1[C@@]2(C)CCCC(C)(C)[C@@H]2CC[C@@]1(C)O,outcome,[1],inactive
same,AC50,[2],0.357 µM (active)
same,outcome,[10],inactive
same,outcome,[4],inactive
same,outcome,[5],inactive
same,outcome,[6],inactive
same,outcome,[7],inactive
same,outcome,[8],inactive
same,outcome,[9],inactive
CC(CC=O)c1ccccc1 (stereo not drawn),outcome,[1],inactive
same,AC50,[2],4.15 µM (active)
same,outcome,[10],inactive
same,outcome,[5],inactive
same,outcome,[6],inactive
same,outcome,[7],inactive
same,outcome,[8],inactive
same,outcome,[9],inactive
c1cc(N(CC2CO2)CC2CO2)ccc1OCC1CO1 (stereo not drawn),AC50,[1],46.4 µM (active)
same,outcome,[2],inactive
same,AC50,[3],80.6 µM (active)
same,AC50,[4],58.5 µM (active)
same,AC50,[5],56.9 µM (active)
same,AC50,[6],68.3 µM (active)
same,outcome,[7],inactive
same,outcome,[8],inactive
same,AC50,[9],12.6 µM (active)
Cc1ccc2oc(=O)ccc2c1,outcome,[1],inactive
same,outcome,[2],inactive
same,outcome,[10],inactive
same,outcome,[4],inactive
same,outcome,[6],inactive
same,outcome,[7],inactive
same,outcome,[8],inactive
same,outcome,[9],inactive
O=c1cc(-c2ccccc2)oc2ccccc12,AC50,[1],99.5 µM (active)
same,AC50,[2],4.25 µM (active)
same,AC50,[10],4.81 µM (active)
same,outcome,[4],inactive
same,outcome,[6],inactive
same,outcome,[7],inactive
same,AC50,[8],99.5 µM (active)
same,AC50,[9],25.2 µM (active)
C1CN(SSN2CCOCC2)CCO1,outcome,[1],inactive
same,outcome,[2],inactive
same,outcome,[10],inactive
same,outcome,[4],inactive
same,outcome,[5],inactive
same,outcome,[6],inactive
same,outcome,[7],inactive
same,outcome,[8],inactive
same,outcome,[9],inactive
C=CC(=O)OCCOC(=O)C=C,AC50,[1],14.9 µM (active)
same,AC50,[2],26.5 µM (active)
same,AC50,[3],27.3 µM (active)
same,outcome,[4],inactive
same,AC50,[5],25.3 µM (active)
same,outcome,[6],inactive
same,outcome,[7],inactive
same,outcome,[8],inactive
same,AC50,[9],26.7 µM (active)
OC1OCCOC1O (stereo not drawn),outcome,[1],inactive
same,outcome,[2],inactive
same,outcome,[3],inactive
same,outcome,[4],inactive
same,outcome,[5],inactive
same,outcome,[6],inactive
same,outcome,[7],inactive
same,outcome,[8],inactive
same,outcome,[9],inactive
C=C1[C@H]2CC[C@@H]3[C@H]2C(C)(C)CCC[C@]13C,outcome,[1],inactive
same,AC50,[2],5.34 µM (active)
same,outcome,[10],inactive
same,outcome,[5],inactive
same,outcome,[6],inactive
same,outcome,[7],inactive
same,outcome,[8],inactive
same,outcome,[9],inactive
COc1ccc([C@@H]2CC(=O)c3c(O)cc(O[C@@H]4O[C@H](CO[C@@H]5O[C@@H](C)[C@H](O)[C@@H](O)[C@H]5O)[C@@H](O)[C@H](O)[C@H]4O)cc3O2)cc1OC,outcome,[1],inactive
same,outcome,[2],inactive
same,outcome,[3],inactive
same,outcome,[4],inactive
same,outcome,[5],inactive
same,outcome,[6],inactive
same,outcome,[7],inactive
same,outcome,[8],inactive
same,outcome,[9],inactive
c1cc(C(c2ccc(OCC3CO3)cc2)C(c2ccc(OCC3CO3)cc2)c2ccc(OCC3CO3)cc2)ccc1OCC1CO1 (stereo not drawn),AC50,[1],34.4 µM (active)
same,AC50,[2],7.01 µM (active)
same,outcome,[10],inactive
same,outcome,[4],inactive
same,AC50,[5],31.8 µM (active)
same,outcome,[6],inactive
same,outcome,[7],inactive
same,AC50,[8],72.2 µM (active)
same,AC50,[9],36.8 µM (active)
CCCCCCCCCCC=CC#N,outcome,[1],inactive
same,AC50,[2],27.5 µM (active)
same,outcome,[10],inactive
same,outcome,[4],inactive
same,outcome,[5],inactive
same,outcome,[6],inactive
same,outcome,[7],inactive
same,outcome,[8],inactive
same,outcome,[9],inactive
